Assay outcomes as filed in PubChem BioAssay.
HNF4A DNA FP: change in binding of human HNF4A to DNA, primary screen, biochemical, fluorescence polarization, FITC-DNA | Hepatocyte nuclear factor 4-alpha (Homo sapiens), P41235 | 1 h | activity change, % at 10 µM | 360,000 tested, 0.3% active | AID 1224865, 2016; in the data active = activity change above about 30%, passing the limit was not always enough
Myeloid diff 2: induction of myeloid progenitor differentiation, primary screen, cell-based, flow cytometry, MLPCN library; ER-HoxA9 myeloid progenitors, lysozyme-GFP differentiation; calls only at 10 µM; 360,000 tested, 1% active;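 active = normalized GFP-positive differentiation at or above the plate's own cutoff, the solvent-only control mean plus 3 SD; inconclusive = no clear call, values can overlap the other calls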;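 also: cells exposed to compound for four days before flow analysis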
Rpn11 inh: Rpn11 (PSMD14) deubiquitinase inhibitors, primary screen, biochemical, fluorescence polarization, uHTS; 26S proteasome non-ATPase regulatory subunit 14 (Homo sapiens), O00487; human 26S proteasome, Ub4-pepOG fluorescence polarization; 20S core pre-blocked with epoxomicin; inhibition, % at 20 µM; 360,000 tested, 0.59% active; AID 588493, 2011;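 active = inhibition at 20 µM, scaled to each plate's controls, above about 33%, limit read from the data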
Target sequence (O00487 whole entry, looked up): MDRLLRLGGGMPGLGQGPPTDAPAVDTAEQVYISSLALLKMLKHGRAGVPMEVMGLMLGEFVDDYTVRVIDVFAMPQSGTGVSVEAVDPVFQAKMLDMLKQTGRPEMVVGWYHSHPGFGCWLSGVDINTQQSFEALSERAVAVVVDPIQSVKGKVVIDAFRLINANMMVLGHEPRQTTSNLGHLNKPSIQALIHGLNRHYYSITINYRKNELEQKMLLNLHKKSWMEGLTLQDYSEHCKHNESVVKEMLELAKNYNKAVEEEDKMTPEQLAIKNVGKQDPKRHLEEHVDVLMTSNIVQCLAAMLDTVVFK
TPT1 inhibitor: Candida albicans TPT1 enzyme inhibitors, primary screen, biochemical, fluorescence polarization | recombinant caTPT1, FP RNA substrate dephosphorylation | tRNA 2'-phosphotransferase TPT1 (Candida albicans SC5314) | inhibition, % at 5 µM | 300,000 tested, 0.81% active | AID 1962, 2009;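 active = inhibition above the mean of all tested compounds plus 3 SD, set per screening campaign, cut at about 24% in these data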
TPT1 inh confirm: Candida albicans TPT1 inhibitors, confirmation, biochemical, fluorescence polarization, triplicate. inhibition, % at 5 µM. 2,400 tested, 74% active. recombinant caTPT1, RNase T1 coupled. shares compounds with TPT1 inhibitor;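 active = inhibition above the primary screen limit, the mean inhibition of all tested compounds plus 3 SD, cut at about 25% in these data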
RNase T1 counter: RNase T1 inhibitors, counter-screen for TPT1 inhibitor project, biochemical, fluorescence polarization; RNase T1 cleavage, 1536-well; inhibition, % at 5 µM; shares compounds with TPT1 inhibitor; 2,400 tested, 83% active;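 active = inhibition above the solvent-only control well mean plus 3 SD, limit set per screening run, cut at about 23% in these data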;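 also: inhibitors block cleavage so intact labeled substrate keeps polarization high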
Target sequence (P00651 whole entry, looked up): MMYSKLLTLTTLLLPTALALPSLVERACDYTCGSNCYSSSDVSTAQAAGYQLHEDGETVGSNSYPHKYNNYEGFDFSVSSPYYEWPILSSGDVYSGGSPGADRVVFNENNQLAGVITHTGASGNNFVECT
Each line names hits and unclear results; the compound was inactive in the other large screens (follow-up assays come after a bar, where shown). Compounds with a hit are over-represented: about 2.1% of the library has one in this group of screens.

COc1cccc(CC2(CO)CCN(C(=O)NC3CCCCC3)CC2)c1	none
COC(=O)C1(C)NC(c2ccc(Cl)cc2)C2C(=O)N(c3ccccc3)C(=O)C21 (configuration not stated)	TPT1 inhibitor 82 | TPT1 inh confirm inactive | RNase T1 counter inactive
N#CC1=CN(Cc2ccccc2)C=C(/C=N/Nc2ccccc2)C1	TPT1 inhibitor 25 | TPT1 inh confirm inactive | RNase T1 counter 25
Cc1ccc(S(=O)(=O)Nc2cccc(C(=O)NCC(c3ccco3)N3CCCC3)c2)cc1F (configuration not stated)	none
COc1cc(S(=O)(=O)Nc2ccccc2)ccc1N=Cc1c(C)[nH]n(-c2ccc(C)cc2)c1=O	none (no result: HNF4A DNA FP, Myeloid diff 2, Rpn11 inh)
CCOC(=O)N1CCC(NC(=O)CS(=O)Cc2nc(-c3ccccc3C)oc2C)CC1 (configuration not stated)	none
Cn1c2c(c3ccccc31)CCN1CCC[C@]21c1ccccc1	none
O=c1cc(O)c2c(=O)n(Cc3ccccc3)c3ccccc3c2o1	none
CC(C)n1cc(/C=N/NC(=O)COc2cccc3cccnc23)c2ccccc21	none
COc1ccc(C2=C/C(=C/c3cccnc3)C(=O)O2)cc1OC	TPT1 inhibitor 80.0 (not shown: Rpn11 inh) | TPT1 inh confirm 80.0 | RNase T1 counter 84.9
CC(C(=O)c1ccc(Br)cc1)[n+]1cccc2ccccc21 (configuration not stated)	Myeloid diff 2 active, TPT1 inhibitor 37.0 (not shown: Rpn11 inh) | TPT1 inh confirm inactive | RNase T1 counter 26.3
CCN(CC(=O)Nc1ccc(OC)cc1)C(=O)Cc1coc2cc(C)c(C)cc12	none (no result: TPT1 inhibitor)
CC(C)Oc1ccc(C2C(C#N)=C(N)Oc3c2oc(CO)cc3=O)cc1 (configuration not stated)	TPT1 inhibitor 36 | TPT1 inh confirm inactive | RNase T1 counter inactive
O=C(CN1CCN(S(=O)(=O)c2ccc(Br)cc2)CC1)N/N=C/c1ccc(Br)s1	TPT1 inhibitor 29.9 (no result: Myeloid diff 2) | TPT1 inh confirm inactive | RNase T1 counter inactive
CC1CCN(C(=O)C2CCN(S(=O)(=O)c3cccc4nonc34)CC2)CC1	TPT1 inhibitor 41.6 | TPT1 inh confirm inactive | RNase T1 counter inactive
COc1ccc(C(=O)N/N=c2\oc3ccccc3cc2C(=O)NCc2ccccc2)cc1	TPT1 inhibitor 33 | TPT1 inh confirm inactive | RNase T1 counter inactive
CCN(CC)c1ccc(/C=N/NC(=O)c2cccc(S(=O)(=O)Nc3ccccc3OC)c2)c(O)c1	Myeloid diff 2 inconclusive, TPT1 inhibitor 55 (not shown: Rpn11 inh) | TPT1 inh confirm 78 | RNase T1 counter 87
COC(=O)C1(C)NC(c2ccccc2F)C2C(=O)N(c3ccccc3)C(=O)C21 (configuration not stated)	none
C=CCn1c(=O)/c(=C/c2ccc(C)o2)s/c1=C(/C#N)C(=O)c1ccccc1	TPT1 inhibitor 105.6 (not shown: Rpn11 inh) | TPT1 inh confirm 144.0 | RNase T1 counter 141.9
O=C(N=Nc1c(O)[nH]c2ccccc12)c1ccco1	none
CCOc1ccc(C2=C/C(=C/c3cccnc3)C(=O)O2)cc1	TPT1 inhibitor 82.6 | TPT1 inh confirm 69.1 | RNase T1 counter 78.3
CCn1c(O)c(C2=NCCCC2)c2ccccc21	none
Cc1c2cnn(CC(=O)NCCCN3CCCCC3C)c(=O)c2c(C)n1Cc1ccccc1 (configuration not stated)	TPT1 inhibitor 24.2 | TPT1 inh confirm 36.3 | RNase T1 counter 44.1
CC1C/C(=C/c2ccco2)C(=O)/C(=C/c2ccco2)C1 (configuration not stated)	TPT1 inhibitor 61.3 (no result: HNF4A DNA FP, Myeloid diff 2, Rpn11 inh) | TPT1 inh confirm 62.3 | RNase T1 counter 70.7
COc1ccc(Nc2nc(-c3ccc(OC)cc3)cs2)cc1	none
COc1ccc(C2NC3=C(CCCC3)C(C#N)(C#N)C2(C#N)C#N)cc1 (configuration not stated)	TPT1 inhibitor 33.4 (no result: HNF4A DNA FP, Myeloid diff 2, Rpn11 inh) | TPT1 inh confirm 34.3 | RNase T1 counter 47.4
O=C(O)c1ccc(/C=C/c2nc3ccccc3c(=O)[nH]2)cc1	none
Cn1cccc1/C=C1\CCC/C(=C\c2cccn2C)C1=O	TPT1 inhibitor 192.4 (not shown: Rpn11 inh) | TPT1 inh confirm 194.4 | RNase T1 counter 171.3
CCc1ccc2[nH]c(O)c(N=Nc3nc(-c4ccccc4)cs3)c2c1	TPT1 inhibitor 43 | TPT1 inh confirm 26 | RNase T1 counter 40
COCCCNc1cc(C)nc2ccccc12	none
COc1ccc(-n2c(O)c(/C=N/NS(=O)(=O)c3ccc(C)c([N+](=O)[O-])c3)c3ccccc3c2=O)cc1OC	TPT1 inhibitor 100.0 (not shown: Rpn11 inh) | TPT1 inh confirm 113.8 | RNase T1 counter 112.5
O=[N+]([O-])c1c(Nc2ccccn2)cc(Cl)c2nonc12	Myeloid diff 2 inconclusive, TPT1 inhibitor 128.2 (not shown: Rpn11 inh) | TPT1 inh confirm 135.2 | RNase T1 counter 130.1
COc1ccccc1CNC(=O)[C@H](C)NC(=O)C1CCN(C(=O)[C@@H](N)C(C)C)CC1	none
CC1(C)CC(=O)c2sc(NC(=O)c3ccc4ncsc4c3)nc2C1	none
Cc1c(Cc2ccccc2)sc(N)c1C(N)=O	none (no result: HNF4A DNA FP, Myeloid diff 2, Rpn11 inh)
Cc1nnc(N2CCCC(C(=O)NCc3cccc(F)c3)C2)c2nn(-c3ccccc3)c(C)c12 (configuration not stated)	none
CCCCNC(=O)C1CC(=O)N(c2ccc(OC)cc2)C1c1ccc(OC)cc1 (configuration not stated)	none
Cc1ccc(N2CN(Cc3ccco3)CNC2=S)c(C)c1	TPT1 inhibitor 47.6 | TPT1 inh confirm inactive | RNase T1 counter inactive
Cc1c(Cc2ccccc2)sc(/N=C/c2ccc3ccccc3c2)c1C(N)=O	Myeloid diff 2 inconclusive, TPT1 inhibitor 55.6 | TPT1 inh confirm inactive | RNase T1 counter inactive
COc1ccc(CNC(=O)C2CCN(C(=O)Cc3ccccc3)CC2)cc1	none
Nc1c(C(=O)NC2CC2)sc2nc3c(c(-c4ccco4)c12)CC/C3=C/c1ccco1	TPT1 inhibitor 36.2 | TPT1 inh confirm inactive | RNase T1 counter inactive
CC(=O)NC(Cc1cccc(F)c1)C(=O)NC1CCN(C(=O)Nc2ccc(C)cc2)CC1 (configuration not stated)	TPT1 inhibitor 24.4 | TPT1 inh confirm inactive | RNase T1 counter inactive
Cc1ccc(NC(=O)c2cc3ccccc3oc2=N)cc1	none
O=C(N/N=C/c1ccc(-c2cccc([N+](=O)[O-])c2)o1)[C@H]1C[C@@H]1c1ccccc1	none
COc1ccc(O)c(/C=C2/SC(=S)N(Cc3ccccc3)C2=O)c1	TPT1 inhibitor 93 (not shown: Rpn11 inh) | TPT1 inh confirm 104 | RNase T1 counter 103
O=C1/C(=C/N(C(=O)c2ccco2)c2ccc(Br)cc2)Sc2ccccc21	Rpn11 inh 52, TPT1 inhibitor 70 | TPT1 inh confirm 71 | RNase T1 counter 85
